# Reference: ChEMBL document CHEMBL3433997, “St. Jude Leishmania screening dataset” (2016)
# Key:
# Type in all cases: functional
# [1] = biological target: Solute carrier family 2, facilitated glucose transporter member 1 (Homo sapiens) (UniProt P11166); test: ST_JUDE_LEISH: Cytotoxicity at 2uM final concentration against transgenic Leishmania Mexicana promastigotes LmGLUT1 that are glucose transport deficient and complemented with the human glucose transporter GLUT1. Activity is measured by DNA content using SYBR green in vitro
# [2] = biological target: Hexose transporter 1 (Plasmodium falciparum) (UniProt O97467); test: ST_JUDE_LEISH: Cytotoxicity at 2uM final concentration against transgenic Leishmania Mexicana promastigotes LmPfHT that are glucose transport deficient and complemented with the Plasmodium falciparum hexose transporter. Activity is measured by DNA content using SYBR green in vitro
# [3] = biological target: Glucose transporter (Leishmania mexicana) (UniProt O61059); test: ST_JUDE_LEISH: Cytotoxicity at 2uM final concentration against transgenic Leishmania Mexicana promastigotes LmGT2 that are glucose transport deficient and complemented with the L. Mexicana glucose transporter 2. Activity is measured by DNA content using SYBR green in vitro
# Solute carrier family 2, facilitated glucose transporter member 1 (Homo sapiens), sequence (P11166 whole entry): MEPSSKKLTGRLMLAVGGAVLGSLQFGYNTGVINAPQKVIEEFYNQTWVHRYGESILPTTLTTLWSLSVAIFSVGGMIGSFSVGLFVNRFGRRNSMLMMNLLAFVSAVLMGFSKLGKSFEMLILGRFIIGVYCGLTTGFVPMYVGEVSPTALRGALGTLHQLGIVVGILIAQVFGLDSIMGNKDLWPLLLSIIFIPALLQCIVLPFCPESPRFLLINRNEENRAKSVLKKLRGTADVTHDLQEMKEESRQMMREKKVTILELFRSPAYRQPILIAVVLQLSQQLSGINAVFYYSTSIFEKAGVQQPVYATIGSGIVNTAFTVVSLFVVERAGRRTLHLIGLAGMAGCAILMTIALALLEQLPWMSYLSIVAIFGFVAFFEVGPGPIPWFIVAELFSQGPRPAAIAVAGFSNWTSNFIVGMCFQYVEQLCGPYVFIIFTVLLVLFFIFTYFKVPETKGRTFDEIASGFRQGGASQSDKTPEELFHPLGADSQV
smiles,measurement,setting,value
O=C(CC(=O)C(F)(F)F)c1ccc2c(c1)OCO2,inhibition,[1],1.45%
same,inhibition,[2],1.74%
same,inhibition,[3],2.14%
CC(C)N1CCN(c2ccc(OCCCCN3CCN(c4cccc(Cl)c4Cl)CC3)cc2Cl)CC1,inhibition,[1],-1.28%
same,inhibition,[2],0.44%
same,inhibition,[3],-2.3%
CCCCN(CCCC)CCCN(CCCN(CCCC)CCCC)c1cc(C)nc(Nc2ccc(Br)cc2)n1,inhibition,[1],-1.21%
same,inhibition,[2],-0.35%
same,inhibition,[3],-1.15%
CCCCCCNc1cc(C)nc2ccc(OC)cc12,inhibition,[1],11.1%
same,inhibition,[2],11.4%
same,inhibition,[3],4.54%
Cc1cccc2nc(-c3cccc(-c4cccc(NC(=O)Nc5ccc(F)c(F)c5F)c4)c3)[nH]c12,inhibition,[1],1.75%
same,inhibition,[2],2.51%
same,inhibition,[3],2.44%
CN(Cc1cccc(O)c1)C1CCN(c2cc(NC(=O)c3ccc(F)cc3)ccn2)CC1,inhibition,[1],2.02%
same,inhibition,[2],3.1%
same,inhibition,[3],3.78%
CCOc1cc(C(=O)NC2CCN(Cc3ccccc3)CC2)ccc1-c1nc2cc(Cl)ccc2[nH]1,inhibition,[1],4.1%
same,inhibition,[2],5.59%
same,inhibition,[3],3.09%
COc1ccc2nccc([C@@H](O)CN3CCC(NCc4cnc5c(c4)NC(=O)CS5)C(F)C3)c2c1 (some centres not stated),inhibition,[1],-0.32%
same,inhibition,[2],-0.31%
same,inhibition,[3],0.86%
COc1ccc2[nH]ccc(=NN=Cc3cccnc3)c2c1,inhibition,[1],1.08%
same,inhibition,[2],-2.41%
same,inhibition,[3],1.2%
CCCCNc1cc(NCCCC)c2c(n1)[nH]c1ccccc12,inhibition,[1],18.4%
same,inhibition,[2],16.6%
same,inhibition,[3],4.43%
CN1CCC(C(=O)Nc2ccc(-c3cccc(-c4nc5cc(C(F)(F)F)ccc5[nH]4)c3)cc2)CC1,inhibition,[1],0.78%
same,inhibition,[2],2.62%
same,inhibition,[3],2.31%
Clc1cc(Nc2ccnc3ccc(Br)cc23)ccc1Oc1ccc2ccccc2c1Cl,inhibition,[1],2.41%
same,inhibition,[2],5.44%
same,inhibition,[3],1.22%
O=C(Nc1cc(Cl)cc(Cl)c1)c1cc(Cl)c(=O)n(Cc2cccc(Cl)c2)c1,inhibition,[1],3.25%
same,inhibition,[2],-1.14%
same,inhibition,[3],-1.24%
CC1(C)CCC(C)(C)c2c1ccc(C1CCN(CCCCNC(=O)c3ccc(-c4ccc(C#N)cc4)cc3)CC1)c2O,inhibition,[1],0.66%
same,inhibition,[2],0.22%
same,inhibition,[3],0.63%
CC(C)OC(=O)c1ccc(NC(=O)N[C@@H](Cc2ccc(O)cc2)C(=O)NC2CC3CCC(C2)N3Cc2ccccc2)cc1 (some centres not stated),inhibition,[1],5.85%
same,inhibition,[2],4.77%
same,inhibition,[3],-0.07%
O=C(NCCCN1CCC(NC(=O)c2ccc(-c3cccnc3)cc2)CC1)c1ccc(Cl)c(Cl)c1,inhibition,[1],2.51%
same,inhibition,[2],1.38%
same,inhibition,[3],1.63%
COc1ccc(NC(=O)[C@H](CC(C)C)Nc2ccnc(NCCc3ccc(F)cc3)n2)cc1,inhibition,[1],1.22%
same,inhibition,[2],1.43%
same,inhibition,[3],1.38%
CSc1ccc(NC(=O)Nc2cc(C)nc3ccccc23)cc1Br,inhibition,[1],-2.43%
same,inhibition,[2],0.36%
same,inhibition,[3],0.36%
COc1ccc(CC(=O)Nc2ccc(-c3cccc(-c4nc5cccc(C)c5[nH]4)c3)cc2)cc1O,inhibition,[1],3.89%
same,inhibition,[2],5.29%
same,inhibition,[3],5.34%
N=C(N)NN=CC(=O)Nc1ccc(Cl)c(C(F)(F)F)c1,inhibition,[1],8.87%
same,inhibition,[2],7.04%
same,inhibition,[3],9.08%
O=C(Nc1cccc(-c2nn3ncccc3c2-c2ccnc(Nc3cccc(C(F)(F)F)c3)n2)c1)c1c(F)cccc1F,inhibition,[1],2.16%
same,inhibition,[2],3.08%
same,inhibition,[3],-0.92%
CN1CCCc2ccc(NC(=O)C=Cc3ccc(-c4ccc(F)cc4F)o3)cc2C1,inhibition,[1],0.88%
same,inhibition,[2],0.81%
same,inhibition,[3],2.73%
c1ccc2c(NCCCCCCCCCNc3ccnc4ccccc34)ccnc2c1,inhibition,[1],-0.85%
same,inhibition,[2],4.91%
same,inhibition,[3],8.19%
Cc1noc(C)c1-c1cccc(CNCc2cccc(-c3cccc(-c4nc5cc(C(F)(F)F)ccc5[nH]4)c3)c2)c1,inhibition,[1],0.14%
same,inhibition,[2],1.85%
same,inhibition,[3],0.61%
N#Cc1cccc(NC(=O)Nc2ccc3c(c2)CN(Cc2c[nH]c4ncccc24)C3)c1,inhibition,[1],6.66%
same,inhibition,[2],7.47%
same,inhibition,[3],3.37%
O=C(/C=C/c1ccc(Cl)c(Cl)c1)NC1CCC(CN2CCC(Cc3c[nH]c4ccccc34)CC2)CC1 (configuration not stated),inhibition,[1],2.9%
same,inhibition,[2],3.43%
same,inhibition,[3],3.79%
CN1CCN(CCCN(Cc2ccc(-c3cccc(CNCc4ccc5c(c4)OCO5)c3)cc2)C(=O)CCC2CCCC2)CC1,inhibition,[1],2.35%
same,inhibition,[2],2.56%
same,inhibition,[3],-0.03%
CN(CCN1CCC(c2c[nH]c3ccccc23)CC1)c1ccc(-c2nc3cc(Cl)c(Cl)cc3[nH]2)cc1,inhibition,[1],2.04%
same,inhibition,[2],0.16%
same,inhibition,[3],0.74%
COc1ccc(Br)cc1/C=C/C(=O)Nc1ccc2c(c1)CCCN(C)C2,inhibition,[1],0.84%
same,inhibition,[2],3.78%
same,inhibition,[3],3.56%
CN(C)CCN(C)C(=O)c1cc(-c2ccncc2)c(-c2ccc(Cl)c(O)c2)o1,inhibition,[1],8.43%
same,inhibition,[2],8.13%
same,inhibition,[3],6.77%
O=C(/C=C/c1ccc(Cl)cc1)NCCCCCN1CCCC(C(=O)Nc2cccc(Cl)c2)C1 (configuration not stated),inhibition,[1],2.85%
same,inhibition,[2],2.1%
same,inhibition,[3],3.91%
Fc1cccc(COc2ccc(Nc3ncnc4sc(C#C[C@H]5CC[C@H](CN6CCOCC6)N5)cc34)cc2Cl)c1,inhibition,[1],0.36%
same,inhibition,[2],-0.26%
same,inhibition,[3],-0.26%
CCC(=Cc1cccc([N+](=O)[O-])c1)C(=O)NCC1CCN(c2nc3cc(OC)c(OC)cc3c(=N)[nH]2)CC1,inhibition,[1],5.64%
same,inhibition,[2],7.07%
same,inhibition,[3],6.83%
CCC1CN2CCc3c([nH]c4ccccc34)C2CC1CC1=NCCc2c1[nH]c1ccccc21 (configuration not stated),inhibition,[1],1.78%
same,inhibition,[2],3.33%
same,inhibition,[3],2.74%
NCC1CCCN1Cc1ccc(-c2ccc(-c3nc4ccccc4[nH]3)s2)cc1 (configuration not stated),inhibition,[1],-0.41%
same,inhibition,[2],-0.71%
same,inhibition,[3],-0.41%
Nc1ncc(-c2cn[nH]c2)cc1-c1nc2cc(Cl)cnc2[nH]1,inhibition,[1],3.35%
same,inhibition,[2],1.4%
same,inhibition,[3],1.93%
O=C(Nc1ccc(Cl)cc1)Nc1nc2cc([N+](=O)[O-])ccc2[nH]1,inhibition,[1],0.18%
same,inhibition,[2],0.01%
same,inhibition,[3],0.02%
CCCNCc1ccc(-c2ccc(CN(CCOC)C(=O)c3nn(-c4ccccc4)nc3C)cc2)nc1,inhibition,[1],4.16%
same,inhibition,[2],1.87%
same,inhibition,[3],1%
Cc1cc(N/N=C/c2ccccc2[N+](=O)[O-])c2cc(C(F)(F)F)ccc2n1,inhibition,[1],-3.14%
same,inhibition,[2],0.97%
same,inhibition,[3],1.45%
CCOc1ccc2[nH]c(C)cc(=NN=Cc3cccc(F)c3)c2c1,inhibition,[1],-0.81%
same,inhibition,[2],-2.04%
same,inhibition,[3],0.95%
CC(C)(C)OC(=O)N[C@@H](Cc1ccccc1)C(=O)Nc1cccc(-c2cccc(NC(=O)[C@H](Cc3ccccc3)NC(=O)OC(C)(C)C)c2)c1,inhibition,[1],0.62%
same,inhibition,[2],0.21%
same,inhibition,[3],0.33%
NCCCNc1nc(Nc2ccc(C(F)(F)F)cc2F)c2c(=O)[nH]ccc2n1,inhibition,[1],3.4%
same,inhibition,[2],3.63%
same,inhibition,[3],0.74%
N=C(N)Nc1nccc(NCc2ccccc2)n1,inhibition,[1],-2.64%
same,inhibition,[2],-0.68%
same,inhibition,[3],-0.48%
CCNc1cc(C(=O)N[C@@H](Cc2ccccc2)[C@H](O)CNC(CC)c2cccc(Cl)c2)cc(N2CCCCS2(=O)=O)c1 (some centres not stated),inhibition,[1],4.81%
same,inhibition,[2],1.05%
same,inhibition,[3],-0.27%
CC(CC(=O)NCC1(c2ccc(F)cc2Cl)CCOCC1)C(=O)c1ccc(Cl)cc1 (configuration not stated),inhibition,[1],0.34%
same,inhibition,[2],1.23%
same,inhibition,[3],1.88%
CC(C)CC(NC(=O)c1cc2ccccc2s1)C(=O)N1CCCCCC1c1ccc(C(C)(C)C)cc1 (configuration not stated),inhibition,[1],-2.77%
same,inhibition,[2],-0.83%
same,inhibition,[3],-0.81%
Fc1ccc2[nH]c(-c3cccc(-c4cccc(CNCCN5CCNCC5)c4)c3)nc2c1,inhibition,[1],2.5%
same,inhibition,[2],2.3%
same,inhibition,[3],0.88%
O=C(NC1CCC(N2CCC(c3ccccc3C(F)(F)F)CC2)CC1)c1cc2ccccc2[nH]1 (configuration not stated),inhibition,[1],8.86%
same,inhibition,[2],5.68%
same,inhibition,[3],31.2%
CCC(C)CN1CCN(c2cc(NC(=O)c3cccs3)ccn2)C(C)C1 (configuration not stated),inhibition,[1],-1.02%
same,inhibition,[2],2.3%
same,inhibition,[3],1.68%
